In PubChem BioAssay AID2551 (National Center for Advancing Translational Sciences (NCATS), 2010):
Screen size: about 310,000 compounds; about 17,000 (5.5%) were called active. About 11% were inconclusive and are not listed. The full list was thinned out, with actives kept by preference. Unmarked numbers belong to inactive results. Calls follow the shape of the dose curve; as a rule, active = well fitted inhibition curve with a large enough effect; inconclusive = small, poorly fitted or top-dose-only effect, or effect the other way; inactive = no such curve, though single readings can be large or run the other way.

Target: Nuclear receptor ROR-gamma (Mus musculus) (UniProt P51450)
Test: qHTS for inhibitors of ROR gamma transcriptional activity; also: nearly all actives have a fitted effect of over 60% in size
Details: Drosophila S2 Gal4-RORgamma UAS-luciferase reporter, 20 h; series mostly up to 53.6 µM; activity change, negative = inhibition: at the top concentration
In short: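 Luminescence from a UAS-regulated Photinus luciferase reporter in stably transfected Drosophila Schneider cells is measured; decreased signal marks ROR gamma inhibition. Fusion expression is induced by 700 uM copper sulfate for 20 hr.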
% is scaled to controls: 0 for no effect and ±100 for the full control effect; potency is read from the fitted curve at half-maximal effect.

Sequence of Nuclear receptor ROR-gamma (Mus musculus) (P51450 whole entry, looked up): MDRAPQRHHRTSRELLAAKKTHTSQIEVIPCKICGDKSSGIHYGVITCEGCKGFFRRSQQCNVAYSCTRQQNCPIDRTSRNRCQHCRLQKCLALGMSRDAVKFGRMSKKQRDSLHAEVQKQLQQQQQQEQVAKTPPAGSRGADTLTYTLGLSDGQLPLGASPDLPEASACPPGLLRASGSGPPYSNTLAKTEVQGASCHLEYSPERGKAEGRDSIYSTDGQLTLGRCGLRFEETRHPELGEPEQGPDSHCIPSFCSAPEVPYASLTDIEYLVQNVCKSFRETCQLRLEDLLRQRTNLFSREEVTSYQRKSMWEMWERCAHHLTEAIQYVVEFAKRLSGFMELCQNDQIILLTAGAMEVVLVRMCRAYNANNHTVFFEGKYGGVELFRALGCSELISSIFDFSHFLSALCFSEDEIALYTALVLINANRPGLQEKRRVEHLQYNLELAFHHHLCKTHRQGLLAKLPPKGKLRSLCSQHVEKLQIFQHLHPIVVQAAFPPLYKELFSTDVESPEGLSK

| SMILES | activity change, negative = inhibition | Potency |
| --- | --- | --- |
| COC(=O)c1sc(=S)n(-c2ccc(Cl)cc2)c1C | 2.4% |  |
| Cc1cc(NC(=O)CSc2nnnn2-c2ccc(F)cc2)no1 | -1.67% |  |
| Cc1nc(-c2ccccc2)sc1-c1nnc(C2CC2)o1 | -19.7% |  |
| O=C(NCCO)C(=O)NCC(c1ccc2c(c1)OCO2)N1CCN(c2ccc(F)cc2)CC1 (stereo unspecified) | 1.74% |  |
| Cc1ccc(S(=O)(=O)CC(=O)NC(C)c2ccccc2)cc1 (stereo unspecified) | 21% |  |
| Cc1cc(C)c(S(=O)(=O)Nc2c(C)n(C)n(-c3ccccc3)c2=O)cc1[N+](=O)[O-] | -8.36% |  |
| COc1ccc(/C=C/C(=O)Nc2cccnc2)cc1OC | 37% |  |
| Cc1nn2c3ccccc3nc2n(C)c1=O | -32% |  |
| Cc1ccc(C)c(NC(=S)NCC(c2cccnc2)N2CCOCC2)c1 (stereo unspecified) | -15.5% |  |
| CCOc1ccc2[nH]c3nc(SCC(=O)NC4CCCC4)nnc3c2c1 | -11.8% |  |
| CC(=O)N1CCSc2ccc(S(=O)(=O)N3CCC(C)CC3)cc21 | 13.9% |  |
| NC(=O)Nc1ccccc1C(=O)NCCc1ccccc1 | 18.4% |  |
| Cc1ccc(-c2cnc(NC(=O)CCC(=O)N(C)Cc3ccccc3)n2C)cc1 |  | 2.24 µM (active) |
| N#CCC(=O)N/N=C/c1cn(Cc2ccc3ccccc3c2)c2ccccc12 |  | 12.6 µM (active) |
| CCOC(=O)c1ccccc1NS(=O)(=O)c1c(C)nc2sccn2c1=O | 35.7% |  |
| CCN1N=C(c2ccccc2)CCC1=O | -3% |  |
| CC(CC(=O)N1CCN(c2ccccc2)CC1)S(=O)(=O)c1ccc2c(c1)NC(=O)CS2 (stereo unspecified) | 26.3% |  |
| CN(C)CCn1c(=S)[nH]c2ccc(Cl)cc2c1=O |  | 10 µM (active) |
| CCc1ccc(-c2nn(-c3ccccc3)cc2CSC(=N)N)cc1 |  | 11.2 µM (active) |
| Cc1ccccc1C(=O)NC(=S)NC1CC1 |  | 14.1 µM (active) |
| COc1ccc(-n2c(=O)[nH]c3cc(C(=O)NCCc4ccc(OC)c(OC)c4)ccc3c2=O)c(OC)c1 | 27.9% |  |

| SMILES | activity change, negative = inhibition | Potency |
| --- | --- | --- |
| CCCCNC(=O)CN1C(=O)NC(Cc2ccccc2)(Cc2ccccc2)C1=O | 1.1% |  |
| CCCCNC(=O)c1ccc(-n2c(=S)[nH]c3ccccc3c2=O)cc1 | -16.4% |  |
| C/C(=N\NC(=O)Cc1ccccc1[N+](=O)[O-])c1cccnc1 | 26.2% |  |
| CCN1CC=C2C(C#N)=C(N)C(C#N)(C#N)[C@H](c3ccoc3)[C@H]2C1 | -34.4% |  |
| CC(C)Cn1c(=O)c2ccccc2n2c(CCC(=O)NCc3ccccn3)nnc12 | -7.08% |  |
| O=C(c1cc(-c2ccc(Cl)cc2)on1)N1CCN(c2ccccc2)CC1 | -6.49% |  |
| CC(=O)c1c(O)cc2n(c1=O)-c1ccc(Cl)cc1C2(C)C |  | 10 µM (active) |
| CC1CCCN(CC(=O)Nc2cc(Cl)ccc2Oc2ccccc2)C1 (stereo unspecified) | 4.22% |  |
| CCOc1cc(C2/C(=C(/O)c3ccc(S(=O)(=O)N4CCCCC4)cc3)C(=O)C(=O)N2CCOC)ccc1O (stereo unspecified) | 3.43% |  |
| CCOC(=O)c1ccccc1NC(=O)COC(=O)CCC(=O)N1CCOCC1 | 2.27% |  |
| Cn1cc(/C=C/c2nc3ccccc3c(=O)n2-c2cccc([N+](=O)[O-])c2)c2ccccc21 | 0.991% [at 10 µM] |  |
| Cc1cccc(C(=O)O)c1 | -7.78% |  |
| CCOC(=O)c1c(NC(=S)NC(=O)/C=C/c2cccs2)sc(C)c1C |  | 1.26 µM (active) |
| Cc1cc(OCC(=O)NCC(O)c2ccccc2)c2c(C)c(C)c(=O)oc2c1 (stereo unspecified) | 29.2% |  |
| Cc1nn(-c2ccccn2)c2c1C(c1ccncc1)C1=C(CC(C)(C)CC1=O)N2 (stereo unspecified) | -24.6% |  |
| CCN(C(=O)C1CCCN(c2nc(-c3ccc(OC)cc3)no2)C1)c1ccc(OC)cc1 (stereo unspecified) | 38.9% |  |
| CC(CN1CCC(n2nccc2NC(=O)C2CCCC2)CC1)c1ccccc1 (stereo unspecified) | -26.1% |  |
| Oc1c(Br)cccc1/C=N/Nc1c(F)c(F)c(F)c(F)c1F | 21.4% |  |
| CCOC(=O)NNC(=O)c1ccc(Cl)cc1 | 22.9% |  |
| Cc1ccc(OCC(=O)Nc2ccc(C(=O)O)cc2NC(=O)COc2ccc(C)c(C)c2)cc1C | 35% |  |
| O=C(O)CCCCCCCCc1cn(CN2C(=O)c3ccccc3C2=O)nn1 | -39.7% |  |

| SMILES | activity change, negative = inhibition | Potency |
| --- | --- | --- |
| CN(C)c1nc(NN)nc(Nc2ccc(F)cc2)n1 |  | 7.94 µM (active) |
| N#Cc1c(-c2ccccc2)nc(SCc2ccc([N+](=O)[O-])cc2)[nH]c1=O | 1% |  |
| Cc1cc(=O)oc2c3c(cc(OCC(=O)N[C@H](C(=O)O)c4ccccc4)c12)OC(C)(C)CC3 | 25.6% |  |
| Cc1ccc(NC(=O)c2csc3c2CCCC3)cc1 | 12.7% |  |
| COc1ccc2c(C)c(CCC(=O)NC3CC3)c(=O)oc2c1C | 7.24% |  |
| CCOC(=O)COc1nc(C)cc(C(F)(F)F)c1C#N | 1.74% |  |
| COc1ccc(C2CC(c3ccc([N+](=O)[O-])cc3)=NN2C(C)=O)cc1 (stereo unspecified) | 21.7% |  |
| Cn1c(CCNS(=O)(=O)c2ccc(F)cc2)nnc1SCc1cccnc1 | -11.7% |  |
| COc1cccc(CNC(=O)CN(C)S(=O)(=O)c2ccc3c(c2)c(=O)n(C)c(=O)n3C)c1 | -14.9% |  |
| CCCCNC(=O)c1c[nH]c2ccc(S(=O)(=O)Nc3ccc(OCC)cc3)cc2c1=O |  | 7.94 µM (active) |
| COc1ccc(-c2oc3ncn(Cc4ccco4)c(=N)c3c2-c2ccc(OC)cc2)cc1 |  | 12.6 µM (active) |
| O=C(Nc1nc2ccc([N+](=O)[O-])cc2s1)c1ccncc1 | 13% |  |
| CCN(c1cccc(C)c1)S(=O)(=O)c1ccc(-c2coc(C)n2)cc1 | 3.96% |  |
| Nc1nonc1-n1nnc(C(=O)N/N=C/c2c[nH]c3ccccc23)c1-c1ccccc1 | 3.13% |  |
| COCC(=O)Nc1c(C(=O)N2CCCC2)oc2ccccc12 | 26.7% |  |
| COc1cccc(NC(=S)N(Cc2ccc(C)cc2)Cc2ccccn2)c1 | -103% |  |
| CCC(=O)/C(=C(/O)c1ccccc1)c1nc2ccccc2[nH]1 |  | 6.31 µM (active) |
| CCOc1ccc(CCNC(=O)Nc2ccccc2)cc1OCC | 7.93% |  |
| CCCCNC(=O)C1(O)c2ccccc2NC(=O)N1c1ccc(Cl)cc1 (stereo unspecified) | 0.468% |  |
